# Screening results deposited in PubChem BioAssay by National Center for Advancing Translational Sciences (NCATS).
# GPT2 inhibitor: Primary qHTS assay for inhibitors of Glutamate pyruvate transaminase 2 (GPT2) | AID 1671188, 2021 | Potency, µM (series often up to 57.7 µM), for inactives: top-dose activity change, negative = inhibition, usual class: inhibitors | 100,000 compounds, 0.25% hits | Alanine aminotransferase 2 (Homo sapiens), Q8TD30 | Recombinant GPT2, coupled pyruvate oxidase/HRP Amplex Red fluorescence; active = well fitted inhibition curve with a large enough effect; inconclusive = small, poorly fitted or top-dose-only effect; also: % is scaled to controls: 0 for no effect and ±100 for the full control effect; nearly all actives have a fitted effect of over 60% in size
# Target sequence (Q8TD30 whole entry, looked up): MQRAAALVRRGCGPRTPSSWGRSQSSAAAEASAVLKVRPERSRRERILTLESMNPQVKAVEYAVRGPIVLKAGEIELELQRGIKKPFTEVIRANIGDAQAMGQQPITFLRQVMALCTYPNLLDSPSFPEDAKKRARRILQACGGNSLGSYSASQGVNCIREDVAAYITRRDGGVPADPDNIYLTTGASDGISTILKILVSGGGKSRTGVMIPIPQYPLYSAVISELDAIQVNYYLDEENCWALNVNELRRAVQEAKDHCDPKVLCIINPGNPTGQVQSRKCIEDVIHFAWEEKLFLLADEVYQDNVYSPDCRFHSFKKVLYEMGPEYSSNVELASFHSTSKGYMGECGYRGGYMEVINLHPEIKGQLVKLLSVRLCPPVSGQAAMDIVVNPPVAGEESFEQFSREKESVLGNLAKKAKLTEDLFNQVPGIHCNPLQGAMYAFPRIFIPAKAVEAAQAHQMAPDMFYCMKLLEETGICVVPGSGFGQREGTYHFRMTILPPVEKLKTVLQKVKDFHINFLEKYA
#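 Fluorescence read-out: pyruvate from GPT2 turnover coupled to pyruvate oxidase, HRP and Amplex Red (0.2mM ThPP, 0.2U/mL PO and HRP, 50uM Amplex final). Substrates 250uM a-KG, 2mM L-alanine; enzyme 10ng/uL; 30 min RT.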
# hNpr1 antagonist: Natriuretic polypeptide receptor (hNpr1) antagonism - Primary qHTS; AID 1347048, 2019; HEK293 hNpr1 GloSensor cGMP, ANP-stimulated luminescence; 76,000 compounds, 1.6% hits; Atrial natriuretic peptide receptor 1 (Homo sapiens), P16066; Potency, µM (titrated, usually from 46.3 µM), without a hit: top-dose activity change, negative = inhibition, hits mostly inhibitors; also: % is scaled to controls: 0 for no effect and ±100 for the full control effect; nearly all actives have a fitted effect of over 60% in size
#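 HEK293 cells stably expressing human Npr1 and cGMP GloSensor pGS-40F, loaded 2 h with 2% GloSensor reagent, given compound 30 min at room temperature. Luminescence read before and 20 min after 0.1 nM hNppA.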
# Npr1 antag conf: Natriuretic polypeptide receptor (hNpr1) antagonism - Confirmation | 1,400 compounds, 76% hits | Potency, µM (doses to about 57.6 µM), for inactives: at the highest dose activity change, negative = inhibition, hits mostly inhibitors | AID 1347044, 2019 | HEK293 hNpr1 cGMP GloSensor luminescence, ANP-stimulated | shares compounds with hNpr1 antagonist; also: nearly all actives have a fitted effect of over 70% in size
# NPR2 antag: Natriuretic polypeptide receptor (hNpr2) antagonism - Subtype selectivity assay; shares compounds with hNpr1 antagonist; HEK293 hNpr2 GloSensor cGMP luminescence, CNP-stimulated; Potency, µM (highest dose often 57.6 µM), for the others: at the top dose activity change, negative = inhibition, actives largely listed as inhibitors; 1,400 compounds, 67% hits; also: nearly all actives have a fitted effect of over 70% in size
# FLuc inh counter: Natriuretic polypeptide receptor (hNpr1) antagonism - Confirmation firefly luciferase (FLuc) inhibition counterscreen; shares compounds with hNpr1 antagonist; purified FLuc enzyme, luminescence, Km substrate; Potency, µM (doses to about 57.6 µM), without a hit: at the top dose activity change, negative = inhibition, usual class: inhibitors; 1,400 compounds, 0.7% hits; active = well fitted inhibition curve with a large enough effect; inconclusive = small, poorly fitted or top-dose-only effect; also: 0% is about no effect
# GloSensor cGMP: Natriuretic polypeptide receptor (hNpr1) antagonism - Counterscreen GloSensor control cell line. shares compounds with hNpr1 antagonist. HEK293 GloSensor cGMP, SNP-stimulated, luminescence. Potency, µM (doses to about 57.6 µM), for the others: at the top dose activity change, negative = inhibition, hits mostly inhibitors. 1,400 compounds, 69% hits. AID 1347051, 2019; also: % is scaled to controls: 0 for no effect and ±100 for the full control effect; nearly all actives have a fitted effect of over 70% in size
# Active calls of the source: *; i = inactive; ? = inconclusive; . = no result given; [ ] = dose if it differs, or a comment. This excerpt belongs to a sample that is enriched for hits. Unless noted, calls follow the shape of the full dose curve. Potency is read from the fitted curve at half-maximal effect.
SMILES,GPT2 inhibitor,hNpr1 antagonist,Npr1 antag conf,NPR2 antag,FLuc inh counter,GloSensor cGMP
CN(Cc1cccnc1)c1ccc2ncc(Nc3cc(F)cc(N4CCOCC4)c3)n2n1,?,?,35µM*,?,-11%[86.2 µM],?
CC(=O)Nc1cccc(-c2cc(-c3c(C)noc3C)cc3c2C(=O)N(C)C3)c1,-9%[88.5 µM],4%[70.6 µM],.,.,.,.
Cc1ccc(OCCC2CCN(C(=O)CCCC(=O)n3nc(C)c4ccccc43)C2)cc1 (stereo not drawn),i,10µM*,11µM*,14µM*,0%,11µM*
COc1ccc(CC(=O)NC2CCCN(c3cc(-c4ccc(Cl)cc4)[nH]n3)C2)cc1OC (stereo not drawn),-19%,11µM*,24µM*,15µM*,1%,24µM*
CC1=C(C(=O)Nc2ccccc2)C(c2cccc(C)c2)N2C(CC(=O)NC3CC3)=CSC2=N1 (stereo not drawn),i,?,?,?,-2%,?
O=C(NCc1ccccc1)c1nc2c(o1)CCN(Cc1ccc(F)cc1F)CC2,-1%[88.5 µM],25µM*,40µM*,35µM*,1%[86.2 µM],40µM*
Cc1cccc(CNC(=O)CCC2CCN(S(=O)(=O)c3ccccc3)CC2)c1,-9%,-6%,.,.,.,.
COCC(=O)N[C@H]1C[C@@H](Cc2cc(-c3ccccc3)on2)C1(C)C,-14%[88.5 µM],-22%[70.6 µM],.,.,.,.
COc1ccc2ccc(OCc3nc(C(=O)N(C)Cc4cc(C)no4)co3)cc2c1,i,?,31µM*,?,-22%,?
Cc1ccccc1S(=O)(=O)N1CCCC(CCC(=O)NCc2ccc(F)cc2)C1 (stereo not drawn),-8%,-1%,.,.,.,.
C#CCN(C)C(=O)C[C@@H]1c2nc(NC(=O)c3ccc(OC)cc3)sc2C[C@@H]2[C@](C)(CO)[C@H](O)CC[C@]21C,5%,-8%,.,.,.,.
COc1ccc2nc(CO[C@H]3CN(Cc4ccc(OC)nc4)C[C@H]3F)[nH]c2c1,-8%[88.5 µM],-1%[70.6 µM],.,.,.,.
Cc1cccc(C(=O)N2CCC3(CC2)CC(N2CCN(c4ccccc4)CC2)CCO3)c1 (stereo not drawn),i,.,.,.,.,.
COc1ccc(CN2CCCC3(C2)C(=NC2CCCCC2)NC(=O)N3c2cccnc2)cc1 (stereo not drawn),i,.,.,.,.,.
CC(=O)Nc1ccc(S(=O)(=O)N[C@H]2CO[C@H]3[C@@H]2OC[C@@H]3Nc2nccc(-c3ccco3)n2)cc1,-7%,13µM*,24µM*,24µM*,0%,27µM*
N#Cc1cccc(C2CCN(c3cc(C4CC4)ncn3)CC2)c1,-5%,?,.,.,.,.
CCCc1cc(N2CCC(NCc3cc(F)c(F)c(F)c3)CC2)nc(C)n1,4%,8%,.,.,.,.
CC1=C[C@@H](CN2CCN(C)CC2)[C@H](C(C)C)C[C@H]1Cc1nnc(-c2ccccc2F)o1,-3%[88.5 µM],1%[70.6 µM],.,.,.,.
O=C(Cc1ccccc1F)N1CC(Oc2ccc(-c3noc(-c4cccnc4)n3)cc2)C1,-12%,-29%,22µM*,22µM*,-14%,22µM*
O=C(NC1CCN(c2nccc(Nc3ccccc3Cl)n2)CC1)c1ccccc1F,-12%,.,.,.,.,.
Cc1ncc2c(c1CNC(=O)c1cccc(-c3ncc[nH]3)c1)CCNC2,2%,-1%,.,.,.,.
C[S+](=O)([O-])CCn1ncc2cc(OCc3cccc(-c4ccc(Cl)cc4)c3)ccc21,?,?,31µM*,31µM*,?,35µM*
COc1cccc(CC(=O)N2CC(Oc3ccc(-c4noc(-c5ccncc5)n4)cc3)C2)c1,i,7.9µM*,3.1µM*,4.3µM*,-21%,3.4µM*
COc1cc(SC)ccc1C(=O)N[C@H]1C[C@@](O)(C(=O)NCCC(N)=O)C[C@@H](O)[C@@H]1O,-7%,2%,.,.,.,.
COc1ccc(NC(=O)c2cc3n(n2)CC(c2ccc4c(c2)OCO4)OC3)c(OC)c1 (stereo not drawn),i,-5%,.,.,.,.
SMILES,GPT2 inhibitor,hNpr1 antagonist,Npr1 antag conf,NPR2 antag,FLuc inh counter,GloSensor cGMP
Cc1ccc(S(=O)(=O)N2CCCC(CCC(=O)O)C2)cc1 (stereo not drawn),?,1%,.,.,.,.
CC(=O)Nc1ccc(S(=O)(=O)N[C@H]2CO[C@H]3[C@@H]2OC[C@H]3OC(=O)Nc2ccc(Oc3ccccc3)cc2)cc1,?,11µM*,12µM*,17µM*,?,12µM*
Cc1ccc(C(=O)N2CCN(C(=O)c3nnn4c3COC(c3ccccc3)C4)CC2)s1 (stereo not drawn),i,-22%,.,.,.,.
CCCc1noc(-c2cccn3c(CNC(=O)c4cc(F)ccc4Cl)nnc23)n1,i,-1%,.,.,.,.
O=C(c1ccccc1Cl)N1CCC(C(=O)N2CCC(c3nc4ncccc4[nH]3)C2)CC1 (stereo not drawn),2%,.,.,.,.,.
Cn1cccc1CN1CCn2c(nn(-c3ccc(Cl)cc3)c2=O)C1,i,.,?,?,14µM*,?
COC[C@@H]1[C@H](NC(=O)c2ccc(OCCNC(C)=O)cc2)[C@@H]2CCO[C@H]12,i,-9%,.,.,.,.
COCCN1CCC2(C1)CN(C)c1ccc(C(=O)Nc3ccc(F)cc3)cc12 (stereo not drawn),-28%[88.5 µM],?,.,.,.,.
Cc1noc(-c2cn(C3CCN(C(=O)c4ccc(F)cc4Cl)C3)nn2)n1 (stereo not drawn),-16%,2%,.,.,.,.
Cn1nccc1C(=O)N1CCC2(CC1)OCCN(Cc1ccccc1F)C2=O,-10%[88.5 µM],32µM*,35µM*,31µM*,0%[86.2 µM],31µM*
O=C1Nc2ccccc2CN(Cc2ccc(Cl)cc2)C12CCNC2 (stereo not drawn),5%,.,.,.,.,.
CC(=O)NCc1nnc2n1C(C(=O)NCC1CCCCC1)CC2 (stereo not drawn),4%[88.5 µM],.,.,.,.,.
O=C1c2ccccc2CN1C1CCN(Cc2ccc(C(F)(F)F)cc2)CC1,i,.,22µM*,24µM*,0%,19µM*
Cc1ccc(NC(=O)C2CCN(c3cc(C(F)(F)F)ncn3)CC2)c(C)c1,i,?,.,.,.,.
